From PubChem BioAssay
Sampled rows, rich in hits. Any-hit rate of the full collection: about 3.6%.
Sm TGR inh: inhibitors of Schistosoma mansoni thioredoxin glutathione reductase; Q962Y6; purified TGR, DTNB reduction, TNB absorbance 405 nm; Potency, µM (top dose mostly 114 µM), for the others: at the top dose activity change, negative = inhibition, hits mostly inhibitors; hit rate 3% among 360,000; AID 485364; also: nearly all actives have a fitted effect of over 60% in size
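TGR 20 nM + NADPH 100 uM (dispensed conc.), cpd preinc 15 min RT; start with NADPH (500 uM addition) then DTNB (15 mM addition). Kinetic TNB absorbance, 405 nm filter. Four-parameter Hill fit across titration.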
AmpC inh no detg: blocks E. coli AmpC beta-lactamase in detergent-free assay; hit rate 0.52% among 330,000; AmpC nitrocefin hydrolysis, absorbance 480 nm, 0.0001% Triton; P00811; Potency, µM (top dose mostly 57.1 µM), for the others: top-dose activity change, negative = inhibition, hits mostly inhibitors;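 also: plate controls were no compound for no effect and no enzyme for full effect; nearly all actives have a fitted effect of over 20% in size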
Target sequence (P00811 whole entry, looked up): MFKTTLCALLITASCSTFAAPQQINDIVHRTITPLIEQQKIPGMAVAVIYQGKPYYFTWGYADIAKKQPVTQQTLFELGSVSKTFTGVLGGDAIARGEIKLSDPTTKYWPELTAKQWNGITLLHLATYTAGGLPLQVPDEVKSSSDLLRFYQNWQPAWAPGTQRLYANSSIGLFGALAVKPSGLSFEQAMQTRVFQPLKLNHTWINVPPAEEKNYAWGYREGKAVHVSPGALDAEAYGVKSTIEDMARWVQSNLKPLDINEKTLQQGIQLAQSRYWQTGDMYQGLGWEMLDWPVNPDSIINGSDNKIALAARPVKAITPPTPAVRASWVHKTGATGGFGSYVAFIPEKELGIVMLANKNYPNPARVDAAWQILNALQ
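AmpC (5.3 nM in the dispensed reagent) in 20 mM phosphate pH 7.0 with 0.01% (detergent screen) or 0.0001% Triton X-100 was preincubated with compounds for 15 min at room temperature. Nitrocefin was then added from an 800 uM solution, and hydrolysis was followed at 480 nm.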
Giardia FBPA inh-1: inhibitors of Giardia lamblia fructose-1,6-bisphosphate aldolase; A8B2U2; Potency, µM (titrated, usually from 59.6 µM), for inactives: at the highest dose activity, negative = inhibition, usual class: inhibitors; hit rate 0.71% among 290,000; AID 2451; purified Giardia FBPA; also: nearly all actives have a fitted effect of over 55% in size
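40 nM FBPA preincubated 10 min at RT with compound (up to 57.5 uM final), then substrate plus GAPDH/TPI/NAD/arsenate coupling and diaphorase/resazurin added. Fluorescence read after 20 min at RT, 525/598 nm.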
AmpC detergent: inhibitors of E. coli AmpC beta-lactamase with detergent. P00811. AmpC hydrolysis of nitrocefin, absorbance 480 nm, 0.01% Triton. Potency, µM (top dose mostly 114 µM), for inactives: top-dose activity change, negative = inhibition, hits mostly inhibitors. hit rate 0.041% among 370,000. AID 485294;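 also: 0% = no-compound wells and -100% = no-enzyme wells; nearly all actives have a fitted effect of over 25% in size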
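20 mM phosphate pH 7.0 + 0.01% (detergent screen) or 0.0001% Triton X-100; 5.3 nM AmpC reagent; cpd preinc 15 min RT; nitrocefin (800 uM stock) to start; A480 q20 s × 4 min; Activity was normalised to no-enzyme and no-compound control wells.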
Giardia growth: Giardia lamblia growth inhibition. AID 2785. Giardia lamblia trophozoite growth inhibition. shares compounds with Giardia FBPA inh-1. Potency, µM (series often up to 57.5 µM), for the others: at the highest dose activity change, negative = inhibition, most hits filed as inhibitors. hit rate 5% among 1,500;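 also: trophozoites exposed to compound for 48 h at 37 °C; nearly all actives have a fitted effect of over 70% in size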
Mammalian tox: toxic to mammalian cells in Giardia aldolase counter-screen; shares compounds with Giardia FBPA inh-1; mammalian cell viability counter-screen, qHTS; Potency, µM (titrated, usually from 57.5 µM), inactives show at the highest dose viability change, negative = toxicity, hits mostly inhibitors; hit rate 4% among 1,500; AID 2786;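 also: Chinese hamster ovary cells used as mammalian cytotoxicity surrogate; viability measured as cellular ATP by luminescence; compound exposure lasted 48 h before reading; nearly all actives have a fitted effect of over 60% in size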
Giardia FBPA inh-2: confirmation of Giardia fructose-bisphosphate aldolase inhibitors; shares compounds with Giardia FBPA inh-1; purified Giardia aldolase enzyme activity, qHTS; Potency, µM (top dose mostly 57.5 µM), without a hit: at the highest dose activity change, negative = inhibition, most hits filed as inhibitors; hit rate 5% among 1,500; AID 2787; also: nearly all actives have a fitted effect of over 45% in size
Rabbit FBPA inh: selectivity test for Giardia aldolase inhibitors: rabbit aldolase. shares compounds with Giardia FBPA inh-1. Rabbit muscle FBPA enzyme inhibition, selectivity counter-screen. Potency, µM (highest dose often 57.5 µM), inactives show at the top dose activity, negative = inhibition, usual class: inhibitors. hit rate 4% among 1,500. AID 2794; also: nearly all actives have a fitted effect of over 60% in size
GAPDH counter: GAPDH inhibition flagged for Giardia aldolase hits. GAPDH coupling enzyme counterscreen, biochemical, qHTS. shares compounds with Giardia FBPA inh-1. AID 2795. hit rate 6% among 1,500. Potency, µM (titrated, usually from 57.5 µM), inactives show top-dose activity change, negative = inhibition, actives largely listed as inhibitors; also: nearly all actives have a fitted effect of over 55% in size
Starred values were filed as active, the others as inactive; ? = inconclusive; · = no result given; [ ] = remark or other dose. Calls follow the shape of the dose curve; as a rule, active = well fitted curve in the direction sought with a large enough effect; inconclusive = small, poorly fitted or top-dose-only effect, or another doubt; inactive = no such curve, though single readings can be large; an effect the other way counts as inactive or inconclusive. Unless noted, % is scaled to controls: 0 for no effect and ±100 for the full control effect; potency is read from the fitted curve at half-maximal effect.

SMILES | Sm TGR inh | AmpC inh no detg | Giardia FBPA inh-1 | AmpC detergent | Giardia growth | Mammalian tox | Giardia FBPA inh-2 | Rabbit FBPA inh | GAPDH counter
Cc1ccccc1CN1CCN(C(=O)c2ccco2)CC1 | 0% | -4% | 25µM* | 1% | -4%[10.4 µM] | 15% | -5% | 10% | -10%
O=C(O)c1cc(O)c(O)c(O)c1 | · | · | 3.5µM* | · | -29%[38.3 µM] | 40µM* | 14µM* | 20µM* | 25µM*
CC(=O)c1ccc(-c2c(C3C4C=CCC(C)C4C(=O)N3Cc3ccccc3)ccc3ccccc23)cc1 (stereo unspecified) | · | · | -5% | · | · | · | · | · | ·
CCCn1c(C(C)NS(=O)(=O)c2ccccc2)n[nH]c1=S (stereo unspecified) | -13% | -16% | 10µM* | 2% | 73% | 12% | -1% | -1% | 6%
CCn1c(C(C)NS(=O)(=O)c2ccc(Cl)cc2)n[nH]c1=S (stereo unspecified) | 1% | -22% | 11µM* | -3% | 14% | -6% | 6% | 4% | 13%
COc1ccc(Br)cc1CN1CCN(C(=O)c2ccco2)CC1 | -15% | 55% | 28µM* | 3% | ? | -7% | 2% | 0% | -4%
Cc1ccc(/C=C2\SC(=S)N(C3CCS(=O)(=O)C3)C2=O)o1 (stereo unspecified) | ? | -47% | ? | 2% | · | · | · | · | ·
O=C(Nc1nc(-c2ccccn2)cs1)c1ccc2c(c1)OCCO2 | 0% | -21% | 18µM* | 6% | -24%[10.4 µM] | ? | 11% | -3% | -11%
NNC(=O)c1cc(O)c(O)c(O)c1 | 0% | 1% | ? | -5% | · | · | · | · | ·
O=C(Nc1nc(-c2ccccn2)cs1)c1ccccc1-n1cnnn1 | 4% | -29% | 7.9µM* | 3% | 20µM* | ? | -4% | -16% | ?
CCC(COC(C)=O)Nc1nc2c([nH]1)c(=O)n(C)c(=O)n2C (stereo unspecified) | -7% | -13% | 0% | -5% | · | · | · | · | ·
Cn1c(=O)c2[nH]c(N/N=C(/C#N)C(N)=O)nc2n(C)c1=O | 1% | -7% | 20µM* | 8% | 34% | -5% | 5% | 2% | -2%
Cc1ccc(C(=O)Nc2nc(-c3ccccn3)cs2)o1 | -27% | -20% | 13µM* | 3% | ? | ? | 9% | -14% | -16%
CC1=C(C#N)C(=O)N(C2CCS(=O)(=O)C2)C(=O)/C1=C\c1ccc(C)o1 (stereo unspecified) | 16µM* | 13% | 13µM* | -12% | 47% | 5% | ? | ? | ?
CCOC(=O)c1c(N2CCN(c3ccccc3)CC2)cc(C)nc1C | -1% | 42% | 14µM* | ? | ? | 5% | 1% | 8% | -9%
COc1ccc(-c2csc(N(CCCN(C)C)C(=O)c3ccccc3C)n2)cc1 | -3% | 257% | ? | 5% | · | · | · | · | ·
O=C1C(=Nc2cccc(Cl)c2)CC(c2ccc(Cl)cc2)N1c1cccc(Cl)c1 (stereo unspecified) | -8% | -27% | -2% | -5% | · | · | · | · | ·
CC(=O)Nc1ccc(C(=O)Nc2nc(-c3ccccn3)cs2)cc1 | ? | -2% | ? | -9% | · | · | · | · | ·
COc1ccc(NC(=O)NNC(=O)COc2ccc([N+](=O)[O-])c(C)c2)cc1OC | -8% | -32% | · | 2% | · | · | · | · | ·
COc1ccc(C)cc1NC(=O)C(NCC(O)c1ccccc1)c1ccccc1 (stereo unspecified) | 0% | -4% | 13µM* | -6% | 21% | 11% | 4% | 1% | 0%
COc1ccc(-c2csc(N(CCCN(C)C)C(=O)c3ccccc3F)n2)cc1 | 15% | 122% | 28µM* | ? | -25% | -13% | 3% | 9% | 8%
O=C(Nc1nc(-c2ccccn2)cs1)c1ccc([N+](=O)[O-])o1 | 10µM* | -45% | · | 6% | · | · | 8% | -4% | 0%
Cc1ccccc1CC(=O)N1CCN(C(=O)c2ccco2)CC1 | 3% | -14% | 10% | 0% | · | · | · | · | ·
COc1cccc(COC(=O)C2CCN(S(=O)(=O)c3ccc(C)cc3C)CC2)c1OC | 2% | -6% | · | -1% | · | · | · | · | ·
COc1ccccc1CN1CCN(C(=O)c2ccco2)CC1 | -26% | -7% | ? | 0% | · | · | · | · | ·
CCOC(=O)c1c(NC(=O)c2cc(=O)c3cc(C)cc(C)c3o2)sc(C)c1C | -1% | · | · | 4% | · | · | · | · | ·
CCCn1c(C(C)NC(=O)c2ccccc2)n[nH]c1=S (stereo unspecified) | 4% | 2% | 19% | -3% | · | · | · | · | ·
C/C(=N/NC(=O)CNc1ccc(Cl)cc1C)c1ccc(C)cc1 | 0% | -22% | 0% | 4% | · | · | · | · | ·
